Data as given in PubChem BioAssay (Tox21).
Unmarked numbers belong to inactive results. Records with an inconclusive call do not appear. Entries that show only a call come without a potency. The source made the active and inactive calls. Unless noted, calls follow the shape of the dose curve; as a rule, active = well fitted curve in the direction sought with a large enough effect in the repeat runs; inconclusive = weak or mixed curves; inactive = no such curve, though single readings can be large; an effect the other way counts as inactive or inconclusive.

Legend:
[1] = qHTS assay for small molecule agonists of the p53 signaling pathway (AID 651631; calls by dose curve; also: nearly all actives have a fitted effect of over 15% in size)
In short: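 Testing took place in human colorectal HCT-116 cells with stable p53RE-driven beta-lactamase. After 16 h of compound exposure at 37 °C, a FRET substrate was added and fluorescence recorded 2 h later.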

[2] = qHTS assay for small molecules that induce genotoxicity in human embryonic kidney cells expressing luciferase-tagged ATAD5 - cell viability (AID 651634; calls by dose curve; also: nearly all actives have a fitted effect of over 25% in size)
In short: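 HEK293T cells expressing luciferase-tagged ATAD5 were exposed to compound or DMSO for 15.5 hr at 37C, 5% CO2. Viability was then read as live-cell protease activity by CellTiter-Fluor fluorescence after 30 min at 37C.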

[3] = qHTS assay for small molecule disruptors of the mitochondrial membrane potential - cell viability (AID 720634; calls by dose curve;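 also: human HepG2 liver cancer cells; series mostly up to about 83 µM; nearly all actives have a fitted effect of over 20% in size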)
In short: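 HepG2 cells seeded overnight at 37 C, then exposed to compound or DMSO for 1 hr at 37 C, 5% CO2. m-MPI dye added, then CellTiter-Glo for 30 min at room temperature; viability read as ATP luminescence.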

[4] = qHTS assay for small molecule disruptors of the mitochondrial membrane potential (AID 720635); also: potency is read from the fitted curve at half-maximal effect
In short: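 Mitochondrial membrane potential tracked with Mito-MPS dye, red aggregates (ex 540/em 590 nm) against green monomers (ex 490/em 535 nm). Compound treatment 1 hr at 37C, dye 30 min in HepG2.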

[5] = qHTS assay to test for compound auto fluorescence at 535 nm (green) in HepG2 cells (AID 720675)
[6] = qHTS assay to test for compound auto fluorescence at 460 nm (blue) in HEK293 cells (AID 720678)
In short: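 Measured: blue fluorescence (Ex 405/Em 460 nm) of compound-treated HEK293 cells, incubated overnight at 37C with 5% CO2 and scaled to triamterene equivalents.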

[7] = qHTS assay to test for compound auto fluorescence at 590 nm (red) in HEK293 cells (AID 720679)
In short: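 Using HEK293 cells at 2,000 per well, the screen added 23 nL of each compound after cell attachment and incubated overnight (37C, 5% CO2). The plate reader then captured red-label fluorescence, Ex/Em 540/590nm.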

[8] = qHTS assay to test for compound auto fluorescence at 535 nm (green) in HEK293 cells (AID 720680)
[9] = qHTS assay to test for compound auto fluorescence at 460 nm (blue) in HEK293 cell free culture (AID 720681)
In short: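 Blue fluorescence (Ex 405/Em 460 nm, triamterene-equivalent) was read immediately after pin transfer of compound or DMSO into medium (DMEM, 10% FBS) without cells.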

[10] = qHTS assay to test for compound auto fluorescence at 535 nm (green) in HEK293 cell free culture (AID 720682)
In short: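 DMEM + 10% FBS, cell-free; cpd or DMSO pinned in; Ex485/Em535 read; output as fluorescein-equivalent signal.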

[11] = qHTS assay to test for compound auto fluorescence at 590 nm (red) in HEK293 cell free culture (AID 720683)
In short: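 Red-channel autofluorescence of compounds in culture medium (DMEM, 10% FBS), no cells, measured at 540/590 nm. Rose Bengal sodium is the reference fluorophore for equivalence.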

[12] = qHTS assay to test for compound auto fluorescence at 590 nm (red) in HepG2 cell free culture (AID 720684)
In short: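 Plate contents were MEM with 10% FBS plus test compound or DMSO, no cells. Fluorescence was recorded with 540 nm excitation and 590 nm emission.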

[13] = qHTS assay to test for compound auto fluorescence at 535 nm (green) in HepG2 cell free culture (AID 720686)
[14] = qHTS assay to test for compound auto fluorescence at 460 nm (blue) in HepG2 cells (AID 720687)
In short: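 Blue-channel autofluorescence (Ex/Em 405/460 nm, triamterene-equivalent) was measured after 1 hr compound exposure at 37 C, 5% CO2. Cells were HepG2, plated overnight at 37 C in MEM plus 10% FBS.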

[15] = target: Glucocorticoid receptor (Homo sapiens) (UniProt P04150); test: qHTS assay to identify small molecule agonists of the glucocorticoid receptor (GR) signaling pathway (AID 720691; active = well fitted activation curve with a large enough effect in the signal ratio in the repeat runs, not every such curve was filed as active; the % refers to the signal ratio)
In short: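 GR-bla HeLa cells (beta-lactamase reporter under glucocorticoid response element) were plated 4 h at 37 C/5% CO2, given compounds in DMSO, and incubated 18 h at 37 C. LiveBLAzer B/G FRET substrate was added for 2 h at room temperature, then fluorescence intensity read.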

[16] = target: Glucocorticoid receptor (Homo sapiens) (UniProt P04150); test: qHTS assay to identify small molecule antagonists of the glucocorticoid receptor (GR) signaling pathway (AID 720692; active = well fitted inhibition curve with a large enough effect in the signal ratio in the repeat runs, not every such curve was filed as active; the % refers to the signal ratio)
In short: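 GR-bla HeLa cells (beta-lactamase reporter under glucocorticoid response element) were pre-plated 4 h at 37 C, treated with compounds plus 5 nM dexamethasone (final) for 18 h, then read by LiveBLAzer B/G FRET fluorescence after 2 h.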

[17] = qHTS assay for small molecule agonists of the p53 signaling pathway - cell viability (AID 651633; calls by dose curve; also: series mostly up to about 83 µM; nearly all actives have a fitted effect of over 30% in size)
In short: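 Viability counter-read: CellTiter-Glo luminescence (30 min, room temperature) in the same p53RE-bla plates. These plates had been exposed to compounds for 16 h at 37 C.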

[18] = qHTS assay to test for compound auto fluorescence at 460 nm (blue) in HepG2 cell free culture (AID 720685)
In short: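 Compound (23 nL) or DMSO pinned into cell-free MEM with 10% FBS; blue fluorescence read at 405/460 nm excitation/emission, expressed as auto-fluorescence equivalency to triamterene.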

[19] = qHTS assay to test for compound auto fluorescence at 590 nm (red) in HepG2 cells (AID 720674)
In short: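 Red autofluorescence (Ex/Em 540/590 nm, Rose Bengal sodium equivalents) was measured in HepG2 cells, 2,000 per well in MEM plus 10% FBS, plated overnight at 37 C. Readings were taken 1 hr after adding 23 nL compound or DMSO, at 37 C and 5% CO2.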

Chain of Glucocorticoid receptor (Homo sapiens) (P04150 whole entry, looked up): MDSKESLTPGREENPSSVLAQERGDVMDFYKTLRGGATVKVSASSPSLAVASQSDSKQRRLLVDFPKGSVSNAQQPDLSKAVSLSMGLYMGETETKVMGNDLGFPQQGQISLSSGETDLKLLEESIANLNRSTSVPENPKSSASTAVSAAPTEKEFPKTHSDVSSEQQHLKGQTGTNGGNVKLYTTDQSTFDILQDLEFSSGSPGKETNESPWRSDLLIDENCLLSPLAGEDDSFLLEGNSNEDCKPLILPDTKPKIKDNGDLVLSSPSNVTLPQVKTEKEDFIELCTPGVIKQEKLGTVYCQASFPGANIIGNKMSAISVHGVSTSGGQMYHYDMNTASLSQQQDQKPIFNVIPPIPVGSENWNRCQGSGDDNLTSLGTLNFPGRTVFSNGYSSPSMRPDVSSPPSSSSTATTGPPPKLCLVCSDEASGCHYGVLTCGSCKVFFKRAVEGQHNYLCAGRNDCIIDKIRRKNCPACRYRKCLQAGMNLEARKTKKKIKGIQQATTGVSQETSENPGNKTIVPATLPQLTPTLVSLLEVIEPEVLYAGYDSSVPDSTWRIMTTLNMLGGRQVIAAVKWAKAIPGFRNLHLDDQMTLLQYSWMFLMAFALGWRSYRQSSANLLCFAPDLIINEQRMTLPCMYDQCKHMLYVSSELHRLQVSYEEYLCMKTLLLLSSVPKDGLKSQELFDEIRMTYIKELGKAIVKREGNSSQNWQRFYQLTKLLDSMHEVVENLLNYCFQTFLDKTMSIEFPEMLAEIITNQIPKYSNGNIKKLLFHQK

Row | Structure (SMILES) | Potency [1] | Potency [2] | Potency [3] | Potency [4] | outcome [5] | outcome [6] | outcome [7] | outcome [8] | outcome [9] | outcome [10] | outcome [11] | outcome [12] | outcome [13] | outcome [14] | outcome [15] | Potency [16] | Potency [17] | outcome [18] | outcome [19]
1 | ClC(Cl)(Cl)C(Cl)(Cl)Cl | inactive | inactive | inactive | inactive | inactive | inactive | inactive | inactive | inactive | inactive | inactive | inactive | inactive | inactive | inactive | inactive | – | – | –
2 | N#Cc1c(Cl)cccc1Cl | inactive | inactive | inactive | – | inactive | inactive | inactive | inactive | inactive | inactive | inactive | – | inactive | – | inactive | – | inactive | inactive | –
3 | CNC(=O)Oc1ccc(N(C)C)c(C)c1 | inactive | – | inactive | – | inactive | inactive | inactive | inactive | inactive | inactive | inactive | – | inactive | inactive | inactive | inactive | inactive | inactive | inactive
4 | O=[N+]([O-])c1ccc2c3c(cccc13)CC2 | inactive | – | inactive | 24.3 µM (active) | inactive | inactive | inactive | inactive | inactive | inactive | inactive | – | inactive | inactive | – | – | inactive | inactive | inactive
5 | Nc1cnn(-c2ccccc2)c(=O)c1Cl | inactive | inactive | inactive | inactive | inactive | inactive | inactive | inactive | inactive | inactive | inactive | inactive | inactive | inactive | inactive | inactive | inactive | inactive | –
6 | Cc1cc(C)nc(Nc2ccccc2)n1 | inactive | inactive | inactive | – | inactive | inactive | inactive | inactive | inactive | – | inactive | inactive | inactive | inactive | inactive | inactive | inactive | inactive | inactive
7 | CNCC(=O)c1ccc(O)c(O)c1 | inactive | inactive | inactive | inactive | inactive | inactive | inactive | inactive | inactive | – | inactive | inactive | inactive | inactive | inactive | inactive | inactive | inactive | inactive
8 | COC(=O)C(c1ccccc1)C1CCCCN1 (stereo not drawn) | inactive | inactive | inactive | inactive | inactive | inactive | inactive | inactive | inactive | inactive | inactive | inactive | inactive | inactive | inactive | inactive | inactive | inactive | inactive
